Values joined by “and” are separate entries in the source; they are usually repeats but may differ in a detail not shown here. Identical values can stand only once. About 2,100 (2.2%) of roughly 94,000 compounds were called active. Many of the other results were omitted from the sample, so actives are more common in it than they were. A number with no mark means an inactive call. Rule as the data show it: active = activity change below about -80%; inconclusive = no clear call, values can overlap the other calls; inactive = above that.
assay: P. falciparum Dd2 growth inhibitors, primary screen, SYBR Green fluorescence, single dose replicates (AID 1159554); conditions: 72 h, at 10 µM, active compounds read low

Compared with COc1cccc(C#Cc2cnc3c(c2)C(=O)N([C@@H](C)CO)C[C@H](C)[C@@H](CN(C)C(C)=O)O3)c1, COc1cccc(C#Cc2cnc3c(c2)C(=O)N([C@@H](C)CO)C[C@H](C)[C@@H](CN(C)C(=O)C2CCC2)O3)c1 is lower in activity change: -15.1% for the first, -74.6% for the second.

Going from C[C@@H]1CN([C@H](C)CO)C(=O)c2cc(-c3ccccc3)cnc2O[C@H]1CN(C)C(=O)NC1CCCC1 to C[C@@H]1CN([C@@H](C)CO)C(=O)c2cc(/C=C/c3ccccc3)cnc2O[C@H]1CN(C)C(=O)C1CCC1, the activity change falls from -13% to -56.3%.

Going from C[C@H](CO)N1C[C@H](C)[C@H](CN(C)C(=O)C2CC2)Oc2ncc(C#Cc3ccccc3)cc2C1=O to C[C@H](CO)N1C[C@H](C)[C@H](CN(C)C(=O)C2CCCCC2)Oc2ncc(C#CC3CC3)cc2C1=O, the activity change rises from -17.2% to -16.5%.

First: COc1ccc(-c2cnc3c(c2)C(=O)N([C@@H](C)CO)C[C@H](C)[C@H](CN(C)C(=O)Cc2cccnc2)O3)cc1
Second: C[C@H](CO)N1C[C@H](C)[C@@H](CN(C)C(=O)Cc2cccnc2)Oc2ncc(-c3ccncc3)cc2C1=O
The activity change of the first is lower: -2.15% for the first, 14.1% for the second.

Compared with CC(C)(C)[S@@](=O)N1Cc2cc(C(=O)N3CCCCC3)nc(-c3cccc(-c4cccc(C#N)c4)c3)c2[C@H]1CCO, COc1ccc2c3c([nH]c2c1)[C@@H](CO)N(C(=O)NC(C)C)CC31CCN(C(=O)c2ccccn2)CC1 is higher in activity change: -13.7% for the first, -13% for the second.

Compared with O=C(c1ccc(F)cc1)N1CC(=O)N2[C@H](C1)[C@@H](c1ccc(C#CC3CC3)cc1)[C@@H]2CO, COCC(=O)N1C[C@@H](C)[C@H](OC)CN(C)C(=O)c2ccc(NC(=O)c3ccc(F)cc3)cc2OC[C@H]1C is higher in activity change: -8.1% for the first, 12.6% for the second.

Compared with Cc1ccc(S(=O)(=O)Nc2ccc3c(c2)C(=O)N([C@H](C)CO)C[C@H](C)[C@@H](CN(C)S(=O)(=O)c2cn(C)cn2)OCCCC[C@H](C)O3)cc1, C[C@@H]1CCCCO[C@@H](CN(C)S(=O)(=O)c2cn(C)cn2)[C@H](C)CN([C@H](C)CO)C(=O)c2cc(NS(=O)(=O)c3ccc(Cl)cc3)ccc2O1 is lower in activity change: -12.5% for the first, -31.8% for the second.

First: COC(=O)C[C@H]1CC[C@H](NC(=O)Nc2ccc(C(F)(F)F)cc2)[C@H](CO)O1
Second: COc1ccc(NC(=O)N[C@@H]2CC[C@H](CCn3cc(-c4ccc(OC)cc4)nn3)O[C@@H]2CO)cc1
The activity change of the first is higher: 21.3% for the first, -56.9% for the second.

First: CCCNC(=O)C[C@H]1CC[C@@H]2[C@H](COc3ccc(NC(=O)c4ccc(OC)cc4)cc3C(=O)N2C)O1
Second: COCC(=O)Nc1ccc2c(c1)C(=O)N(C)[C@@H]1CC[C@@H](CC(=O)NCc3cccc(F)c3)O[C@@H]1CO2
The activity change of the first is lower: -22.5% for the first, 5.24% for the second.

First: CCC(=O)N1[C@@H](CO)[C@@H](c2ccccc2)C12CN(C(=O)c1cnccn1)C2
Second: CCS(=O)(=O)N1[C@H](CO)[C@@H](c2ccccc2)C12CN(C(=O)c1ccccc1F)C2
The activity change of the first is higher: -2.84% for the first, -5.45% for the second.

First: CCC(=O)N1CC2(CN(Cc3cccnc3)C2)c2c(n(C)c3cc(OC)ccc23)[C@@H]1CO
Second: CCC(=O)N1CC2(CN(Cc3ccc(Cl)cc3)C2)c2c([nH]c3cc(OC)ccc23)[C@@H]1CO
The activity change of the first is higher: -20.9% for the first, -23% for the second.

Going from C[C@H]1CN([C@@H](C)CO)C(=O)c2c(c3ccccc3n2C)-c2ccccc2CO[C@@H]1CN(C)C(=O)Nc1ccnc(N2CCOCC2)c1 to COc1ccc(NC(=O)N(C)C[C@H]2OCCCC[C@H](C)Oc3ccc(NS(=O)(=O)c4ccc(Cl)cc4)cc3C(=O)N([C@@H](C)CO)C[C@H]2C)cc1, the activity change falls from -58.1% to -68.7%.

First: CO[C@H]1CN(C)C(=O)c2cc(NC(=O)C3CC3)ccc2OC[C@H](C)N(CC2CCCC2)C[C@@H]1C
Second: COCC(=O)Nc1ccc2c(c1)OC[C@H](C)N(C)C[C@H](C)[C@@H](OC)CN(C)C2=O
The activity change of the first is lower: -38.7% for the first, 26.8% for the second.

Going from CCS(=O)(=O)N1CC2(C1)CN(S(=O)(=O)c1ccccc1)[C@H](CO)c1c2c2ccc(OC)cc2n1C to CCS(=O)(=O)N1CCC2(CC1)CN(S(=O)(=O)c1ccc(C)cc1)[C@H](CO)c1[nH]c3cc(OC)ccc3c12, the activity change falls from -29.8% to -53.4%.

Going from O=C(C[C@@H]1C[C@@H]2c3cc(NC(=O)c4ccc5c(c4)OCO5)ccc3O[C@@H]2[C@H](CO)O1)NCCc1ccccc1 to CN(C)CC(=O)Nc1ccc2c(c1)[C@@H]1C[C@H](CC(=O)NCc3ccc(-c4ccccc4)cc3)O[C@@H](CO)[C@@H]1O2, the activity change rises from -3.19% to -1.93%.

Going from COc1ccc2c3c([nH]c2c1)[C@H](CO)N(C(=O)Nc1ccc(F)cc1)CC31CCN(C(=O)c2ccccn2)CC1 to CCCNC(=O)N1CC2(CCN(Cc3ccc(F)cc3)CC2)c2c([nH]c3cc(OC)ccc23)[C@@H]1CO, the activity change rises from -79.3% to -77.7%.

First: CCCNC(=O)N1CCC2(CC1)CN(Cc1ccccc1)[C@H](CO)c1[nH]c3cc(OC)ccc3c12
Second: COc1ccc2c3c([nH]c2c1)[C@@H](CO)N(C(=O)Cc1ccccc1)CC31CCN(C)CC1
The activity change of the first is lower: -59.4% for the first, -55.8% for the second.

Going from CCCC(=O)N1CCC2(CC1)CN(C(=O)C1CCCCC1)[C@@H](CO)c1[nH]c3cc(OC)ccc3c12 to COc1ccc2c3c([nH]c2c1)[C@@H](CO)N(Cc1nccs1)CC31CCN(C(=O)C2CCCC2)CC1, the activity change rises from -78% to -74.5%.

First: CCC(=O)N1CCC2(CC1)CN(Cc1cccc(Cl)c1)[C@@H](CO)c1c2c2ccc(OC)cc2n1C
Second: COc1ccc2c3c([nH]c2c1)[C@@H](CO)N(C(=O)CC1CC1)CC31CCN(Cc2cccnc2)CC1
The activity change of the first is lower: -75.9% for the first, -7.62% for the second.

Compared with COc1ccc2c3c([nH]c2c1)[C@@H](CO)N(Cc1ccc2c(c1)OCO2)CC31CN(C(=O)Nc2c(C)noc2C)C1, COc1ccc2c3c([nH]c2c1)[C@H](CO)N(Cc1nccs1)CC31CCN(Cc2cccnc2)CC1 is lower in activity change: -13.6% for the first, -58.7% for the second.

First: Cc1noc(C)c1NC(=O)N(C)C[C@@H]1Oc2cc(Br)ccc2S(=O)(=O)N([C@@H](C)CO)C[C@H]1C
Second: C[C@@H]1CCCCO[C@H](CN(C)S(C)(=O)=O)[C@@H](C)CN([C@H](C)CO)C(=O)c2cc(NC(=O)Nc3ccc4c(c3)OCO4)ccc2O1
The activity change of the first is lower: 12.9% for the first, 25.2% for the second.

Compared with COc1cccc(NC(=O)C[C@@H]2CC[C@@H]3[C@H](COc4ccc(NC(=O)C5CCOCC5)cc4C(=O)N3C)O2)c1, COc1ccc2c3c([nH]c2c1)[C@@H](CO)N(C(=O)C1CC1)CC31CCN(Cc2nccs2)CC1 is lower in activity change: 11.1% for the first, -26.9% for the second.

Going from C/C=C/c1ccc2c(c1)[C@H]1[C@H](CCN1S(=O)(=O)c1cn(C)cn1)[C@H](CO)N2 to CCCNC(=O)N1C[C@H]2[C@@H](c3ccccc31)[C@@H](CO)N2C(=O)NCCC, the activity change falls from -1.2% to -1.9%.

First: CC(C)NC(=O)N[C@H]1CC[C@H](CC(=O)N2CCCCC2)O[C@@H]1CO
Second: CN(C)CC(=O)N[C@@H]1CC[C@H](CC(=O)O)O[C@H]1CO
The activity change of the first is higher: 36.7% for the first, 14.9% for the second.

Work on COc1ccc2c3c([nH]c2c1)[C@@H](CO)N(C(=O)c1ccccc1)CC31CCN(Cc2cccnc2)CC1 yielded an activity change of -47.6%.

For C[C@H](CO)N1C[C@H](C)[C@H](CN(C)C(=O)C2CCCCC2)Oc2ncc(C#Cc3cccc(F)c3)cc2C1=O, the activity change was -86.4% (active).
In the case of COc1ccc(-c2cnc3c(c2)C(=O)N([C@H](C)CO)C[C@@H](C)[C@H](CN(C)C(=O)Cc2ccncc2)O3)cc1, the activity change is reported as -84.6% (active).
With C[C@H]1CN([C@@H](C)CO)C(=O)c2cc(/C=C/c3ccccc3)cnc2O[C@@H]1CN(C)C(=O)NC1CCCCC1 the activity change was -82.8% (active).
For COc1cccc(C#Cc2cnc3c(c2)C(=O)N([C@H](C)CO)C[C@@H](C)[C@@H](CN(C)C(=O)C2CCC2)O3)c1, the activity change was -84.4% (active).
For CCC(=O)N1CCC2(CC1)CN(Cc1ccc(Cl)cc1)[C@@H](CO)c1[nH]c3cc(OC)ccc3c12, the activity change was -90.6% (active).
For CCC(=O)N1CCC2(CC1)CN(Cc1cccc(OC)c1)[C@@H](CO)c1[nH]c3cc(OC)ccc3c12, the activity change was -89.5% (active).
In the case of COc1ccc2c3c([nH]c2c1)[C@H](CO)N(Cc1ccccc1)CC31CCN(C(=O)c2ccccn2)CC1, the activity change is reported as -83.5% (active).
For CCS(=O)(=O)N1CCC2(CC1)CN(Cc1ccc3c(c1)OCO3)[C@H](CO)c1[nH]c3cc(OC)ccc3c12, the activity change was -89.1% (active).
In the case of COc1ccc2c3c([nH]c2c1)[C@H](CO)N(Cc1ccc(F)cc1)CC31CCN(Cc2ccccn2)CC1, the activity change is reported as -89.5% (active).
In the case of COc1cccc(CN2CC3(CN(Cc4ccccn4)C3)c3c([nH]c4cc(OC)ccc34)[C@@H]2CO)c1, the activity change is reported as -87.9% (active).
With COc1ccc2c3c([nH]c2c1)[C@H](CO)N(Cc1nccs1)CC31CCN(Cc2ccncc2)CC1 the activity change was -85.5% (active).
In the case of COc1ccc2c3c([nH]c2c1)[C@H](CO)N(Cc1cccc(F)c1)CC31CCN(Cc2ccccn2)CC1, the activity change is reported as -92.5% (active).
With CNC(=O)C[C@H]1CC[C@H]2[C@H](COc3ccc(NC(=O)c4cccc(F)c4)cc3C(=O)N2C)O1 the activity change was 1.45% and 0.97%.
With COc1ccc2c3c([nH]c2c1)[C@@H](CO)N(Cc1ccccc1)CC31CCN(Cc2cncnc2)CC1 the activity change was -91.1% (active).
